RORg inh: inhibitors of mouse ROR gamma transcriptional activity; Drosophila S2 Gal4-RORgamma UAS-luciferase reporter, 20 h; Potency, µM (doses to about 53.6 µM), without a hit: top-dose activity change, negative = inhibition, usual class: inhibitors; hit rate 5.4% among 310,000; AID 2551; note: potency is the fitted concentration of half-maximal effect; nearly all actives have a fitted effect of over 60% in size
Target sequence (P51450 whole entry, looked up, the tested form may be a part): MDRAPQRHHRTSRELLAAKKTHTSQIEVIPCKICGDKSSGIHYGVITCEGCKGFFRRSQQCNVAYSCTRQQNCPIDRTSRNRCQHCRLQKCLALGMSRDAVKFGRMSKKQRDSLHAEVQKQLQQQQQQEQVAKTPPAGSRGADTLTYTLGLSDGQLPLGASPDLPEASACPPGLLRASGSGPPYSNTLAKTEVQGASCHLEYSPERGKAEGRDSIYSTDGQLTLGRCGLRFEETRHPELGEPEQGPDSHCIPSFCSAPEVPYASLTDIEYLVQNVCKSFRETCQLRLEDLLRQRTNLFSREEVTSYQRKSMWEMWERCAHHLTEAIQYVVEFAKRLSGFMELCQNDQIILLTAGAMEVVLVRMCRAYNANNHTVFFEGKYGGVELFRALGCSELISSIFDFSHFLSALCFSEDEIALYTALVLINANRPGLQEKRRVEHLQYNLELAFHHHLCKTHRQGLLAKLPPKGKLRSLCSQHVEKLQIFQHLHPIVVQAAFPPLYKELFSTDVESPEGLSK
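ROR gamma transcriptional activity was tracked as Gal4-UAS luciferase output in stably transfected Drosophila Schneider cells, with compound added 1 hr before 700 uM copper sulfate induction and a 20 hr ambient-temperature incubation.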
GALK inhibitor: galactokinase (human) inhibition. P51570. Purified GALK, Kinase-Glo residual ATP luminescence. Potency, µM (titrated, usually from 57.5 µM), without a hit: top-dose activity change, negative = inhibition, most hits filed as inhibitors. hit rate 0.007% among 270,000. AID 1868; note: potency is the fitted concentration of half-maximal effect
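Galactose (100 uM) and ATP (35 uM) were turned over by 5 nM GALK for 1 h at RT. Kinase-Glo Plus then converted the remaining ATP into a luminescent signal.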
FBPA coupling cs: coupling enzyme interference in Giardia aldolase counter-screen; coupling enzyme system counterscreen, AmpLite Red fluorescence; activity change, negative = inhibition, % at 58.2 µM, hits read low; hit rate 0.67% among 290,000; in the data active = activity change below about -30%
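Activity here indicates interference with the coupling reaction, not aldolase inhibition. Compounds at 57.5 uM final met coupling enzymes for 10 min at RT; substrate and AmpLite Red detection followed, with a 525/598 nm fluorescence read after 20 min.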
TrxR1 substrate: is turned over as a substrate by rat TrxR1 | Potency, µM (series often up to 114 µM), inactives show at the highest dose activity change, negative = substrate turnover | hit rate 0.01% among 390,000 | purified TrxR1 substrate turnover, NADPH consumption readout | O89049 | AID 588456; note: potency is the fitted concentration of half-maximal effect; nearly all actives have a fitted effect of over 50% in size
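Rat TrxR1, dispensed at 90 nM, was prereduced with 400 uM NADPH (final) for 5 min at ~22 deg C, then incubated with compound 15 min before 400 uM selenite. A first-read NADPH fluorescence drop versus no-compound background flagged substrates.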
rTrxR1 inhibitor: inhibitors of rat thioredoxin reductase 1; Potency, µM (top dose mostly 114 µM), without a hit: at the highest dose activity change, negative = inhibition, hits mostly inhibitors; AID 588453; recombinant rTrxR1, NADPH fluorescence consumption, selenite substrate; hit rate 1% among 390,000; note: potency is the fitted concentration of half-maximal effect; nearly all actives have a fitted effect of over 65% in size
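Rat TrxR1 (90 nM in the dispensed reagent) was pre-reduced with 400 uM NADPH for 5 min at room temperature, then incubated with compound for 15 min. After 400 uM selenite was added, NADPH fluorescence (Ex 340/Em 450 nm) was followed for 8 min.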
VP16 counter: counter-screen for ROR gamma inhibitors: Gal4-VP16 reporter. Drosophila S2 Gal4-VP16 UAS-luciferase, luminescence, 20 h. hit rate 3.5% among 310,000. AID 2546. Potency, µM (doses to about 53.6 µM), for the others: top-dose activity, negative = inhibition, actives largely listed as inhibitors;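 note: Gal4-VP16 expression switched on by copper sulfate through the metallothionein promoter; potency is the fitted concentration of half-maximal effect; nearly all actives have a fitted effect of over 50% in size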
* marks the source's active call; other numbers are inactive results; i = inactive; ? = inconclusive; · = no result given; [ ] = dose if it differs, or a comment. Compounds with a hit are over-represented: about 5.9% of the library has one in this group of screens. Unless noted, calls come from the whole dose curve; as a rule, active = well fitted curve in the direction sought with a large enough effect; inconclusive = small, poorly fitted or top-dose-only effect, or another doubt; inactive = no such curve, though single readings can be large; an effect the other way counts as inactive or inconclusive. % is set by controls: 0 for no effect and ±100 for the full control effect.

SMILES	RORg inh	GALK inhibitor	FBPA coupling cs	TrxR1 substrate	rTrxR1 inhibitor	VP16 counter
O=C(NCc1ccncc1)C1CCCN(S(=O)(=O)Cc2ccccc2)C1 (stereo not drawn)	-28%	0%	3	-2%	7%	-1%
c1ccc(-c2nc(-c3ccncc3)n[nH]2)nc1	5µM*	4%	2	5%[57.1 µM]	5%[57.1 µM]	13µM*
CC(C)N1CCc2c(sc(NC(=O)c3cc4cc([N+](=O)[O-])ccc4s3)c2C(N)=O)C1	?	1%	-6	4%[57.1 µM]	2%[57.1 µM]	?
Cc1cccc(C(=O)Nc2nc3c(s2)CCCC3)c1	·	·	·	-4%	14%	·
CCOc1ncccc1C(=O)Nc1cccc(-n2cnnn2)c1C	·	·	·	8%	27%	·
Cc1ccc(C(=O)NC(=C(Cl)Cl)S(=O)(=O)c2ccc(Cl)cc2)cc1	?	-5%	-1	-11%	32µM*	?
O=C(CCC(=O)OCC(=O)c1ccc(-c2ccccc2)cc1)Nc1cccc2cccnc12	1.6µM*	0%	-12	0%	3%	4µM*
CCCc1cc(=O)oc2c3c(ccc12)OCN(Cc1ccccc1OC)C3	·	·	·	i	22µM*	·
O=C(Nc1nc2c(s1)CCCC2)c1ccc(N2C(=O)CCC2=O)cc1	?	5%	·	-7%	-10%	15%
C#CCSc1cc(C(F)(F)F)nc(-c2ccccn2)n1	10µM*	0%	9	6%[11.4 µM]	18%[11.4 µM]	-6%
CCC(C)[C@H]1CN=C(N)N1CCc1cccc2ccccc12 (stereo partly drawn)	·	·	·	-1%	19%	·
CC(c1ccccc1)n1c(-c2ccccc2F)n[nH]c1=S (stereo not drawn)	7.1µM*	-3%	0	5%	-3%	6.3µM*
O=C(NC(=S)N1CCCCCC1)c1ccccc1Cl	0.79µM*	-1%	-3	-5%	11%[57.1 µM]	1µM*
CCC(C)(C)NC(=O)c1ccc2c(c1)N(CC(=O)OC)C(=O)C(C)(C)O2	-2%	3%	1	1%	11%	3%
CCCCc1nc2ccccc2n1CC(=O)N(COCC)c1c(C)cccc1CC	·	·	·	2%	-5%	·
CCNS(=O)(=O)c1ccc(CCC(=O)Nc2ccc3c(c2)OCCO3)cc1	14%[1.91 µM]	3%	1	1%	15%	-10%
Cn1cccc1/C=N/NC(=O)c1cccnc1	-40%	0%	2	-5%	-4%	1%
CC(C)S(=O)(=O)c1oc(-c2cccs2)nc1S(=O)(=O)c1ccc(F)cc1	·	·	·	29%	0.71µM*	·
COc1ccccc1N/C(N)=N/c1nc(CSc2ccc(C)cc2)cc(=O)[nH]1	-32%	-1%	-10	-2%	-3%	7.9µM*
CCC(CC)Nc1ccc(C(CC(N)=O)NC(=O)Cc2cccc3ccccc23)cc1[N+](=O)[O-] (stereo not drawn)	11%	·	-3	2%[57.1 µM]	5%[57.1 µM]	2%
Cc1ccnc2nc(NC(=O)c3ccco3)nn12	18%	9%	2	0%	2%	-6%
Cc1ccc(S(=O)(=O)c2nc(Cc3ccccc3)oc2N2CCOCC2)cc1	·	·	·	9%	4.5µM*	·
COc1ccc(NC(=O)Nc2ccc3c(c2)C(=O)N([C@H](C)CO)C[C@H](C)[C@@H](CN(C)S(=O)(=O)c2ccccc2)O3)cc1	·	·	·	-3%[57.1 µM]	-21%[57.1 µM]	·
COCCN(C(=S)Nc1cccc(C)c1C)C(C)c1ccco1 (stereo not drawn)	11µM*	-1%	1	3%	0%	?
CC1=C(C)C(c2ccccc2)NC(=S)N1 (stereo not drawn)	5µM*	0%	0	-4%	?	-93%
SMILES	RORg inh	GALK inhibitor	FBPA coupling cs	TrxR1 substrate	rTrxR1 inhibitor	VP16 counter
COc1cc(-c2ccc(N=Nc3ccc4c(S(=O)(=O)O)cc(S(=O)(=O)O)c(N)c4c3O)c(OC)c2)ccc1N=Nc1ccc2c(S(=O)(=O)O)cc(S(=O)(=O)O)c(N)c2c1O	?	·	-57*	·	·	?
Oc1ccc2ccccc2c1CN1CCN(c2ccccc2)CC1	7%	-3%	-3	0%	?	12%
COc1ccc2nc3ccccc3nc2c1N	?	0%	-6	7%[57.1 µM]	-40%	16µM*
CC1CCN(CCCN2C(=O)C3C(C(=O)Nc4cccc(Cl)c4)C4C=CC3(O4)C2C(=O)NC2CCCCC2)CC1 (stereo not drawn)	-18%	1%	-1	0%	9%	4%
CCCCCCCOC(=O)C[N+](C)(C)CCOC1CC2CCC1(C)C2(C)C (stereo not drawn)	?	-1%	2	-2%	3%	13µM*
C[C@H](N[C@@H](C)COc1ccccc1)[C@H](O)c1ccc(O)cc1	-21%[2.98 µM]	·	4	·	·	-6%[17 µM]
COc1ccccc1S(=O)(=O)Cc1ccc(C(=O)NCC2CCCO2)o1 (stereo not drawn)	-6%	-1%	1	-2%	-17%	-3%
O=Cc1ccc(-c2nc3ccccc3s2)o1	4.5µM*	3%	-1	40%	7%	7.9µM*
O=C(Nc1ccc2c(c1)OCCO2)C(=O)c1c[nH]c2ccccc12	2.5µM*	-6%	·	4%	21%	3.2µM*
Oc1cc(CNCc2ccccc2)c(O)cc1CNCc1ccccc1	·	·	·	-10%	79µM*	·
CC(=O)Nc1c(NC(=O)CC#N)[nH]c2c(c1=O)c(=O)n(C)c(=O)n2C	-3%	-1%	-9	-1%	10%	-9%
Cc1ccc2cc(C=C(C#N)C#N)c(N3CCCCC3)nc2c1	39%	-8%	0	-5%	1µM*	-6%
Cc1nn(CCc2n[nH]c(=S)n2-c2ccc(F)c(Cl)c2)c(C)c1[N+](=O)[O-]	7.1µM*	-6%	1	2%[57.1 µM]	-19%[57.1 µM]	?
COc1ccc2[nH]c3c(c2c1)CCN(C(=O)c1cccc(Cl)c1)C3c1ccc(F)cc1 (stereo not drawn)	·	·	·	-4%	3%	·
O=C(CSc1nnc(-c2ccccc2)n1-c1ccc(Cl)cc1)NNC(=S)Nc1ccccc1	?	1%	2	3%	?	?
O=C(NNc1nc(-c2ccccc2)cs1)c1ccco1	3.5µM*	0%	2	-7%	1%	5µM*
O=C(CN1C(=O)c2ccccc2S1(=O)=O)c1ccc(O)c(O)c1	-13%	5%	2	-11%	-21%	-9%
Cc1ccc(N2CCN(C(=O)C3CCN(S(=O)(=O)c4cccc5nsnc45)CC3)CC2C)cc1 (stereo not drawn)	·	·	·	1%	6%	·
N#Cc1ccc(/C=N/NC(=S)Nc2ccc(S(=O)(=O)N3CCOCC3)cc2)cc1	1.8µM*	-1%	-2	-4%	-4%	?
CCOc1cc2[nH]c(=S)n(CC3CCCN3CC)c(=O)c2cc1OCC (stereo not drawn)	10µM*	0%	-4	1%	-17%[57.1 µM]	3%
O=C(Nc1nc2c(s1)CCCC2)c1ccc2ncsc2c1	1.8µM*	-3%	-4	-7%	15%	?
